# Experimental data taken from PubChem BioAssay AID624418 (National Center for Advancing Translational Sciences (NCATS), 2012).
# About 530 (0.13%) of roughly 410,000 compounds were called active. Not shown: some 5% with an inconclusive outcome. The sample as a whole holds a higher share of actives than the screen did. A number with no mark means an inactive call. The call rests on the fitted dose curve; in most records, active means well fitted inhibition curve with a large enough effect; inconclusive means small, poorly fitted or top-dose-only effect, or another doubt; inactive means no such curve, though single readings can be large or run the other way.
# Assay: qHTS of GLP-1 Receptor Inverse Agonists: Cytotox Screen;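 further: loss of luciferase light is scored as toxicity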
# Conditions: HEK293 cAMP-luciferase reporter cells, luminescence, 24 h; series mostly up to 38.3 µM; activity change, negative = inhibition: at the top concentration
# Outline: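 1536-well qHTS counterscreen of the MLSMR; 200 cells/uL, 12 h pre-incubation, 23 nL cpd, 24 h at 37 deg C 5% CO2, luciferase detection reagent, 12 min RT, luminescence. Inhibition = undesired.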
# On the % scale 0 is the no-effect control and ±100 the full control effect; potency means the concentration at half of the fitted maximal effect.
Structure (SMILES),"activity change, negative = inhibition",Potency
CCCCn1cc(S(=O)(=O)c2ccc(OCC)cc2)c(=O)c2cc(OC)c(OC)cc21,-4.49%,–
CCc1ccc(NC(=O)c2cc(S(=O)(=O)N3CCCC(C)C3)cn2C)cc1 (centres undefined),-16.5%,–
CN(Cc1ccccc1)C(=O)c1cn(C)c2ccc(S(=O)(=O)N(C)C3CCCCC3)cc2c1=O,3.25%,–
CC1CC2=C(CC1/C=N/NC(N)=S)C(C)(C)CCC2 (centres undefined),–,2.24 µM (active)
CCC1CCCCN1Cc1c(O)ccc2c(=O)c(Oc3ccccc3Cl)c(C(F)(F)F)oc12 (centres undefined),-12.2%,–
COc1ccc(-c2nn(-c3ccccc3)cc2/C=N/Nc2ccccn2)cc1OC,–,5.01 µM (active)
CCOc1ccc(NC(=O)Cn2c(=O)n(CCCC(=O)NCc3ccc4c(c3)OCO4)c(=O)c3ccccc32)cc1,-8.13%,–
Cc1ccc(Cl)cc1NC(=O)/C(C#N)=C\c1cn(Cc2ccc(F)cc2)c2ccccc12,14.9%,–
Cc1csc(NC(=S)Nc2cccc(Cl)c2)n1,–,0.891 µM (active)
O=S(=O)(c1ccc2nc(N3CCN(c4cccc(Cl)c4)CC3)ccc2c1)N1CCCCC1,-3.17%,–
CCOc1ccc(-c2nonc2NC(=O)c2oc3ccc(CC)cc3c2C)cc1,-6.03%,–
CC(C)Oc1ccc(NC(=O)c2cc3ccccc3o2)cc1,-8.43%,–
COc1ccc(CNc2nc(-c3ccccc3)nn2C(=O)c2ccccc2OC)cc1,3.12%,–
O=C(NC1CCN(Cc2ccccc2)CC1)c1ccc(Cn2c(=O)c3ccccc3n(Cc3cccc(F)c3)c2=O)cc1,10.6%,–
Fc1ccc(-c2ccc(NCCN3CCOCC3)nn2)cc1,–,10 µM (active)
CC(C)C12CN3CC(C(C)C)(CN(C1)C3c1ccc(OCc3ccccc3)cc1)C2=O (centres undefined),-5.12%,–
Fc1ccc(CN2CCc3nc(Nc4ccccc4)ncc3C2)cc1F,-20%,–
COc1cccc(NC(=S)NC(=O)c2c(Cl)c(C)nn2C)c1,0.241%,–
COc1ccc(C(F)(F)F)cc1NC(=O)c1sc2nc(-c3cccs3)ccc2c1N,42.7%,–
CC(=O)c1ccc(N2CCN(C3C(=O)c4ccccc4N3C(C)=O)CC2)cc1 (centres undefined),1.24%,–
CCN(CC(=O)Nc1ccc(Cl)c(S(=O)(=O)N(C)C)c1)Cc1nc2ccccc2c(=O)[nH]1,0.695% [at 0.307 µM],–
Cc1cc(-c2ccc(C)c(S(=O)(=O)N3c4ccccc4CC3C)c2)on1 (centres undefined),-4.7%,–
O=C(NCCc1ccc(Cl)cc1)c1ccc2c(c1)N(Cc1ccc(F)cc1)C(=O)CS2,-10.6%,–
O=C(Cn1ncc2c3ccccc3n(Cc3ccccc3)c2c1=O)NC1CCCCCC1,1.54%,–
COc1ccccc1CNc1nc2ccc(Cl)cc2n2cnnc12,-12%,–

Structure (SMILES),"activity change, negative = inhibition",Potency
COC(=O)c1sccc1S(=O)(=O)N(CC(=O)Nc1ccc(C)c(F)c1)c1ccc(C)c(C)c1,11%,–
Oc1ccc(N=Nc2nccs2)c(O)c1,–,8.91 µM (active)
COc1ccc2c(c1)c(N1CCCC1=O)c(C(=O)Nc1ccccc1C(F)(F)F)n2C,-1.4%,–
CC1(C(=O)N/N=C/c2cc3c(cc2Br)OCO3)CC1(Br)Br (centres undefined),5.99%,–
O=C1c2ccccc2C(=O)C1C(=O)C1CC1,-4.71%,–
Cc1ccc(S(=O)(=O)NCc2nc3nc(C)cc(C)n3n2)cc1,2.32%,–
Cc1ccc(Nc2nnc(-c3ccc(C)c(S(=O)(=O)N4CCCCC4)c3)c3ccccc23)cc1,10.8%,–
CCNC(=O)CC1C(=O)N(c2ccc(F)cc2)C(=O)N1Cc1ccc(C)cc1 (centres undefined),-12.9%,–
CCCNC(=O)c1ccc(Cn2c(SCC(N)=O)nc3ccccc3c2=O)cc1,-2.77%,–
COc1ccc(NC(=O)CCCc2nnc3n(CCC(C)C)c(=O)c4sccc4n23)c(OC)c1,5.32%,–
COc1cc(C2c3c(oc4ccccc4c3=O)C(=O)N2c2nc(C)c(C)s2)ccc1O (centres undefined),0%,–
CCOC(=O)c1ccc(CN(Cc2ccccc2)S(=O)(=O)c2ccc(Cl)cc2)cc1,-0.273%,–
CCCCCn1c(=O)[nH]c2cc(C(=O)Nc3cc(C)cc(C)c3)ccc2c1=O,-1.84%,–
Cc1cc2c(cc3c(SCc4cccc(Cl)c4)nnc(C)n32)o1,1.1%,–
CCOc1ccc(NC(=O)C2CCN(S(=O)(=O)c3cc(-c4noc(C)n4)ccc3C)CC2)cc1,-6.45%,–
COc1ccc(N(CC(=O)NCCc2ccc(Cl)cc2)S(=O)(=O)c2c(C)nn(C)c2C)cc1,-6.46%,–
Clc1cccc(-n2ncc3c(NCCc4ccccc4)ncnc32)c1,-12.3%,–
COc1cccc(NC(=O)CSc2cc(=O)n(C)c3ccc(Cl)cc23)c1,1.69%,–
COCCNC(=O)CSc1c(C)cnc2c1c(=O)n(C)c(=O)n2C,5.33%,–
Cc1ccc(Nc2c(-c3ccc(Cl)cc3)nc3sccn23)c(C)c1,-9.65%,–
CNc1ccc(-c2nc(-c3ccco3)no2)cc1[N+](=O)[O-],2.51%,–
CCOc1cc(C(=O)NCCc2csc3nc(-c4ccc(C)cc4)nn23)cc(OCC)c1OCC,7.6%,–
CC(=O)N1CCc2cc(S(=O)(=O)NC(Cc3ccccc3)C(=O)NCc3ccc(C)cc3)ccc21 (centres undefined),-0.157%,–
CN(Cc1ccccc1)C(=O)CCS(=O)(=O)c1cc(Br)cc2c1N(C(=O)C1CC1)CC2,0%,–
O=C(CNCc1ccc(Cl)cc1)Nc1cccc(C(=O)O)c1,-7.74%,–

Structure (SMILES),"activity change, negative = inhibition",Potency
CCc1nc2nc(C)cc(Nc3ccc(F)c(Cl)c3)n2n1,17.1%,–
COc1cc(/C=C2/SC(=S)N(Cc3ccccc3)C2=O)cc(OC)c1O,–,10 µM (active)
Cc1ccc(CNC(=O)CCc2c(C)nc3c(c(C)nn3-c3ccccc3)c2C)cc1,12.6%,–
CCOc1ccc(C(=O)Nc2ccc3nc4c(c(Nc5ccccc5OC)c3c2)CCCC4)cc1,-22.1%,–
COc1ccc(CCNCc2c(C(=O)O)c(C)n(Cc3cccc(C)c3)c2C)cc1OC,-1.48%,–
Cc1cc(C)cc(NC(=O)CCS(=O)(=O)c2cc3c4c(c2)CCN4C(=O)CC3)c1,1.12%,–
O=C(c1ccc2c(c1)N(Cc1ccccc1)C(=O)c1ccccc1S2(=O)=O)N1CCCC1,-15.1%,–
Cc1cc2c(cc1S(=O)(=O)CCC(=O)Nc1ccc(OC(F)(F)F)cc1)OCC(=O)N2,-12.7%,–
CCN(CC(=O)NC(=O)NCc1ccccc1)Cc1nc2ccccc2c(=O)[nH]1,–,6.31 µM (active)
CC(CNC(=O)c1nnc(Cc2cccc(F)c2)o1)c1ccccc1 (centres undefined),0.552%,–
CCc1ccc(NC(=O)CSc2nc3c([nH]c4ccccc43)c(=O)n2-c2cccc(OC)c2)cc1,-2.28%,–
CCOc1ccc(NC(=O)CSc2c3c(nc4ccccc24)CCCC3)cc1,-14.3%,–
Cc1cn(C)c(CC(=O)NCc2ccccc2)c1C(=O)O,5.49%,–
Cc1ccc(NC(=O)Cn2c(=O)n(-c3ccccc3)c(=O)c3c4c(sc32)CCCC4)cc1,-4.75%,–
Cc1ccc(OC(=O)CSc2nnc(-c3cccs3)o2)cc1,1.35%,–
Cc1ccc2nc(CNC(=O)c3ccccc3)[nH]c2c1,0.115%,–
COc1c(Cl)cc(Cl)cc1C(=O)Nc1cccc2cccnc12,1.03%,–
Oc1ccc2ccccc2c1N=Nc1nccs1,–,4.47 µM (active)
CCOc1ccc(NC(=O)c2cc3c(=O)n(Cc4cccs4)ccc3nc2C)cc1,-11.3%,–
C/C(=N\NC(=O)c1ccc(C)cc1)C1C(=O)c2ccccc2C1=O,–,4.47 µM (active)
CCOc1ccc(CCNC(=O)CN(c2ccc(C)cc2)S(=O)(=O)N(C)C)cc1OCC,0.596%,–
O=C(/C(=C/c1cccc(Cl)c1)c1nc2ccccc2[nH]1)c1ccccc1,–,10 µM (active)
Cc1ccc2oc(=O)c3cnn(CC(=O)NCc4ccccc4Cl)c3c2c1,0.436%,–
COC(=O)CN1C(=O)CSc2ccc(S(=O)(=O)Nc3cc(C)ccc3C)cc21,0.545%,–
COc1cc(OC)cc(C(=O)NCCc2csc3nc(-c4ccccc4F)nn23)c1,-13.8%,–

Structure (SMILES),"activity change, negative = inhibition",Potency
COc1ccccc1-c1cc(C(F)(F)F)nc(S(=O)(=O)CCCC(=O)Nc2ccc(F)cc2F)n1,-12.6%,–
CCCN(CCC)CCCNC(=O)Cn1ncc2c3ccccc3n(Cc3ccccc3)c2c1=O,-1.81%,–
CCCCNC(=S)N/N=C1\CCCCc2ccccc21,-18%,–
CCC1CCCCN1S(=O)(=O)c1ccc(NC(=O)c2cc(=O)c3ccccc3o2)cc1 (centres undefined),2.36%,–
CCCCOC(=O)/C(C#N)=C/c1ccc(-c2cccc(C(F)(F)F)c2)o1,24%,–
Cc1ccc(-n2c(=O)c3cccnc3n2CC(=O)Nc2ccccc2C(F)(F)F)cc1C,0.785%,–
CSc1oc(-c2cccs2)nc1S(=O)(=O)c1ccc(Br)cc1,27.9%,–
CC1CCCCN1CC(=O)N1CCCc2c1c(=O)oc1ccc(OCc3ccccc3)cc21 (centres undefined),25.7%,–
COc1cc(/C=C/C(=O)N2CCc3ccccc3C2)cc(OC)c1OC,3.72%,–
CC(=O)N1c2ccccc2CC1C(=O)N1CCN(c2ccc(F)cc2)CC1 (centres undefined),-1.77%,–
CCOc1ccc(N(Cc2ccccc2)C(=O)c2nc(SCC)ncc2Cl)cc1,1.37%,–
CCN(CC)S(=O)(=O)c1ccc(C(=O)N=c2sc3cccc(OC)c3n2C)cc1,5.63%,–
CCOc1ccc(NC(=O)CCc2c(C)nn(-c3ccc(N4CCCC4)nn3)c2C)cc1,2.64%,–
Cc1ccc(C(=O)Nc2ccccc2F)cc1S(=O)(=O)N1CCOCC1,23.2%,–
CCOCCCNC(=O)c1c(NC(=O)Cc2coc3c(C)c(C)ccc23)sc2c1CCC2,23.9%,–
COc1ccc(C)cc1N(CC(=O)N1CCC(C)CC1)S(=O)(=O)c1ccc(C)cc1,-24.2%,–
Cc1ccc(S(=O)(=O)c2nnn3c2nc(N2CCN(c4ccccc4F)CC2)c2cc(Cl)ccc23)cc1C,-2.54%,–
CC(C)(C)OC(=O)N1CCC(c2c(C(=O)N3CCN(c4cccc(Cl)c4)CC3)cnn2-c2cccc(Cl)c2)CC1,1.54%,–
CCOC(=O)N1CCc2c(sc3c2c(=O)n(-c2ccc(CC)cc2)c(=O)n3C)C1,8.52%,–
O=c1[nH]c2cc(Br)ccc2n2cccc12,-1.34%,–
CCOC(=O)Cn1c(=O)n(C2CCCCC2)c2nc(-c3cccc(OC)c3)nc(C(N)=O)c21,1.53%,–
COc1ccc(-c2cc(-c3nc(-c4cc(OC)c(OC)c(OC)c4)no3)[nH]n2)c(OC)c1,-21.5%,–
CCCC1CCC(=NNC(=S)NCCc2ccccc2)CC1 (centres undefined),–,4.47 µM (active)
CCN(CCCNC(=O)c1cc(Nc2ccc(OC)cc2)nc2ccccc12)c1cccc(C)c1,145%,–
